Positions count from the first letter of the chain named.
Columns and labels:
Test in all cases: PBM; 200 nM protein, PBS
Settings in all cases: dsDNA, one strand shown
[1] = target: T1, SIX6 (Homo sapiens, UniProt O95475 114-200, L167I)
T1 sequence: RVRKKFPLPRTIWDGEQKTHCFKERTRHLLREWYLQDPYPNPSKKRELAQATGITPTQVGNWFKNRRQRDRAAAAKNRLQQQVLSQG

[2] = target: T2, SIX6 (Homo sapiens, UniProt O95475 114-200, L143V)
T2 sequence: T1 sequence with L30V, I54L

[3] = target: T3, SIX6 (Homo sapiens, UniProt O95475 114-200, H141N)
T3 sequence: T1 sequence with H28N, I54L

[4] = target: T4, SIX6 (Homo sapiens, UniProt O95475 114-200, T165P)
T4 sequence: T1 sequence with T52P, I54L

[5] = target: T5, SIX6 (Homo sapiens, UniProt O95475 114-200, L167M)
T5 sequence: T1 sequence with I54M

[6] = target: T6, SIX6 (Homo sapiens, UniProt O95475 114-200, L143M)
T6 sequence: T1 sequence with L30M, I54L

[7] = target: T7, SIX6 (Homo sapiens, UniProt O95475 114-200, L143I)
T7 sequence: T1 sequence with L30I, I54L

[8] = target: T8, SIX6 (Homo sapiens, UniProt O95475 114-200, T165G)
T8 sequence: T1 sequence with T52G, I54L

[9] = target: T9, SIX6 (Homo sapiens, UniProt O95475 114-200, T139Q)
T9 sequence: T1 sequence with T26Q, I54L

[10] = target: T10, SIX6 (Homo sapiens, UniProt O95475 114-200, T165A)
T10 sequence: T1 sequence with T52A, I54L

[11] = target: T11, SIX6 (Homo sapiens, UniProt O95475 114-200, L167V)
T11 sequence: T1 sequence with I54V

[12] = target: T12, SIX6 (Homo sapiens, UniProt O95475 114-200)
T12 sequence: T1 sequence with I54L

[13] = target: T13, SIX6 (Homo sapiens, UniProt O95475 114-200, T165I)
T13 sequence: T1 sequence with T52I, I54L

For GGGTATCA, the binding signal [1] was 11.7 upbm affinity estimate (log intensity, higher = more binding, comparable within an allelic series), the binding signal [2] was 10.5 upbm affinity estimate (log intensity, higher = more binding, comparable within an allelic series) and the binding signal [3] was 11.7 upbm affinity estimate (log intensity, higher = more binding, comparable within an allelic series). For the same sequence, the binding signal [4] was 9.44 upbm affinity estimate (log intensity, higher = more binding, comparable within an allelic series), the binding signal [5] was 11 upbm affinity estimate (log intensity, higher = more binding, comparable within an allelic series) and the binding signal [6] was 11.4 upbm affinity estimate (log intensity, higher = more binding, comparable within an allelic series). The binding signal [7] was 10.6 upbm affinity estimate (log intensity, higher = more binding, comparable within an allelic series), the binding signal [8] was 11.8 upbm affinity estimate (log intensity, higher = more binding, comparable within an allelic series) and the binding signal [9] was 11.6 upbm affinity estimate (log intensity, higher = more binding, comparable within an allelic series). The binding signal [10] was 11.6 upbm affinity estimate (log intensity, higher = more binding, comparable within an allelic series), the binding signal [11] was 11.6 upbm affinity estimate (log intensity, higher = more binding, comparable within an allelic series) and the binding signal [12] was 11.4 upbm affinity estimate (log intensity, higher = more binding, comparable within an allelic series). The binding signal [13] was 11.5 upbm affinity estimate (log intensity, higher = more binding, comparable within an allelic series).

For AAGTGCGC, the binding signal [1] was 8.9 upbm affinity estimate (log intensity, higher = more binding, comparable within an allelic series), the binding signal [2] was 9.07 upbm affinity estimate (log intensity, higher = more binding, comparable within an allelic series) and the binding signal [3] was 8.88 upbm affinity estimate (log intensity, higher = more binding, comparable within an allelic series). The binding signal [4] was 9.2 upbm affinity estimate (log intensity, higher = more binding, comparable within an allelic series), the binding signal [5] was 9.05 upbm affinity estimate (log intensity, higher = more binding, comparable within an allelic series) and the binding signal [6] was 9.11 upbm affinity estimate (log intensity, higher = more binding, comparable within an allelic series). For the same sequence, the binding signal [7] was 9.08 upbm affinity estimate (log intensity, higher = more binding, comparable within an allelic series), the binding signal [8] was 9 upbm affinity estimate (log intensity, higher = more binding, comparable within an allelic series) and the binding signal [9] was 9.05 upbm affinity estimate (log intensity, higher = more binding, comparable within an allelic series). For the same sequence, the binding signal [10] was 8.96 upbm affinity estimate (log intensity, higher = more binding, comparable within an allelic series), the binding signal [11] was 8.99 upbm affinity estimate (log intensity, higher = more binding, comparable within an allelic series) and the binding signal [12] was 9.04 upbm affinity estimate (log intensity, higher = more binding, comparable within an allelic series). The binding signal [13] was 9.04 upbm affinity estimate (log intensity, higher = more binding, comparable within an allelic series).

In the case of CAGGTATC, the binding signal [1] is reported as 10.9 upbm affinity estimate (log intensity, higher = more binding, comparable within an allelic series), the binding signal [2] is reported as 10.2 upbm affinity estimate (log intensity, higher = more binding, comparable within an allelic series) and the binding signal [3] is reported as 10.9 upbm affinity estimate (log intensity, higher = more binding, comparable within an allelic series). For the same sequence, the binding signal [4] was 9.6 upbm affinity estimate (log intensity, higher = more binding, comparable within an allelic series), the binding signal [5] was 10.5 upbm affinity estimate (log intensity, higher = more binding, comparable within an allelic series) and the binding signal [6] was 10.7 upbm affinity estimate (log intensity, higher = more binding, comparable within an allelic series). For the same sequence, the binding signal [7] was 10.2 upbm affinity estimate (log intensity, higher = more binding, comparable within an allelic series), the binding signal [8] was 11.1 upbm affinity estimate (log intensity, higher = more binding, comparable within an allelic series) and the binding signal [9] was 11.1 upbm affinity estimate (log intensity, higher = more binding, comparable within an allelic series). The binding signal [10] was 11 upbm affinity estimate (log intensity, higher = more binding, comparable within an allelic series), the binding signal [11] was 10.6 upbm affinity estimate (log intensity, higher = more binding, comparable within an allelic series) and the binding signal [12] was 10.9 upbm affinity estimate (log intensity, higher = more binding, comparable within an allelic series). The binding signal [13] was 10.7 upbm affinity estimate (log intensity, higher = more binding, comparable within an allelic series).

With CGTATCAC the binding signal [1] was 11.2 upbm affinity estimate (log intensity, higher = more binding, comparable within an allelic series), the binding signal [2] was 10.3 upbm affinity estimate (log intensity, higher = more binding, comparable within an allelic series) and the binding signal [3] was 11.3 upbm affinity estimate (log intensity, higher = more binding, comparable within an allelic series). For the same sequence, the binding signal [4] was 9.61 upbm affinity estimate (log intensity, higher = more binding, comparable within an allelic series), the binding signal [5] was 10.6 upbm affinity estimate (log intensity, higher = more binding, comparable within an allelic series) and the binding signal [6] was 11 upbm affinity estimate (log intensity, higher = more binding, comparable within an allelic series). For the same sequence, the binding signal [7] was 10.4 upbm affinity estimate (log intensity, higher = more binding, comparable within an allelic series), the binding signal [8] was 11.3 upbm affinity estimate (log intensity, higher = more binding, comparable within an allelic series) and the binding signal [9] was 11.3 upbm affinity estimate (log intensity, higher = more binding, comparable within an allelic series). The binding signal [10] was 11.2 upbm affinity estimate (log intensity, higher = more binding, comparable within an allelic series), the binding signal [11] was 11 upbm affinity estimate (log intensity, higher = more binding, comparable within an allelic series) and the binding signal [12] was 11 upbm affinity estimate (log intensity, higher = more binding, comparable within an allelic series). The binding signal [13] was 11.1 upbm affinity estimate (log intensity, higher = more binding, comparable within an allelic series).

With AGTATATC the binding signal [1] was 11 upbm affinity estimate (log intensity, higher = more binding, comparable within an allelic series), the binding signal [2] was 10.3 upbm affinity estimate (log intensity, higher = more binding, comparable within an allelic series) and the binding signal [3] was 10.9 upbm affinity estimate (log intensity, higher = more binding, comparable within an allelic series). The binding signal [4] was 9.93 upbm affinity estimate (log intensity, higher = more binding, comparable within an allelic series), the binding signal [5] was 10.8 upbm affinity estimate (log intensity, higher = more binding, comparable within an allelic series) and the binding signal [6] was 10.9 upbm affinity estimate (log intensity, higher = more binding, comparable within an allelic series). The binding signal [7] was 10.3 upbm affinity estimate (log intensity, higher = more binding, comparable within an allelic series), the binding signal [8] was 10.9 upbm affinity estimate (log intensity, higher = more binding, comparable within an allelic series) and the binding signal [9] was 11 upbm affinity estimate (log intensity, higher = more binding, comparable within an allelic series). The binding signal [10] was 10.8 upbm affinity estimate (log intensity, higher = more binding, comparable within an allelic series), the binding signal [11] was 10.7 upbm affinity estimate (log intensity, higher = more binding, comparable within an allelic series) and the binding signal [12] was 10.8 upbm affinity estimate (log intensity, higher = more binding, comparable within an allelic series). For the same sequence, the binding signal [13] was 10.9 upbm affinity estimate (log intensity, higher = more binding, comparable within an allelic series).

For CGCACTCC, the binding signal [1] was 8.92 upbm affinity estimate (log intensity, higher = more binding, comparable within an allelic series), the binding signal [2] was 8.98 upbm affinity estimate (log intensity, higher = more binding, comparable within an allelic series) and the binding signal [3] was 8.96 upbm affinity estimate (log intensity, higher = more binding, comparable within an allelic series). For the same sequence, the binding signal [4] was 9.15 upbm affinity estimate (log intensity, higher = more binding, comparable within an allelic series), the binding signal [5] was 8.96 upbm affinity estimate (log intensity, higher = more binding, comparable within an allelic series) and the binding signal [6] was 8.9 upbm affinity estimate (log intensity, higher = more binding, comparable within an allelic series). For the same sequence, the binding signal [7] was 9.01 upbm affinity estimate (log intensity, higher = more binding, comparable within an allelic series), the binding signal [8] was 9.09 upbm affinity estimate (log intensity, higher = more binding, comparable within an allelic series) and the binding signal [9] was 9 upbm affinity estimate (log intensity, higher = more binding, comparable within an allelic series). For the same sequence, the binding signal [10] was 9.06 upbm affinity estimate (log intensity, higher = more binding, comparable within an allelic series), the binding signal [11] was 8.95 upbm affinity estimate (log intensity, higher = more binding, comparable within an allelic series) and the binding signal [12] was 9.04 upbm affinity estimate (log intensity, higher = more binding, comparable within an allelic series). The binding signal [13] was 8.97 upbm affinity estimate (log intensity, higher = more binding, comparable within an allelic series).

From publication PMC11006913
